Only some compounds are listed: those with a hit (about 2.5% of all), similar ones and a draw of the others.
GRK2 inh: blocks RNA aptamer binding to human GRK2; P25098; bead flow cytometry, FAM-aptamer displacement from GRK2; inhibition of aptamer binding, % at 10 µM; 330,000 tested, 0.59% active;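 active = inhibition of aptamer binding above 40%, roughly 3 SD of noise, on plates passing a quality check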;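 note: median bead fluorescence of bound FAM aptamer so fluorescent compounds give negative values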
MEKK3 PB1 HTS: raises or lowers MEK5 binding to the human MEKK3 PB1 domain. AID 1529. 290,000 tested, 1.4% active. Q99759. bead-based flow cytometry, Alexa488-MEK5 binding to MEKK3; actives lie on both sides; 0 = blocked by unlabeled MEK5, 100 = vehicle. binding response (% of control), % at 10 µM;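 active = binding response more than 3 SD above or below the average of its plate-row segment, actives on both sides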;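 note: Alexa488 bead fluorescence after subtracting the streptavidin-only scavenger bead signal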
Target sequence (Q99759 whole entry, looked up, the tested form may be a part): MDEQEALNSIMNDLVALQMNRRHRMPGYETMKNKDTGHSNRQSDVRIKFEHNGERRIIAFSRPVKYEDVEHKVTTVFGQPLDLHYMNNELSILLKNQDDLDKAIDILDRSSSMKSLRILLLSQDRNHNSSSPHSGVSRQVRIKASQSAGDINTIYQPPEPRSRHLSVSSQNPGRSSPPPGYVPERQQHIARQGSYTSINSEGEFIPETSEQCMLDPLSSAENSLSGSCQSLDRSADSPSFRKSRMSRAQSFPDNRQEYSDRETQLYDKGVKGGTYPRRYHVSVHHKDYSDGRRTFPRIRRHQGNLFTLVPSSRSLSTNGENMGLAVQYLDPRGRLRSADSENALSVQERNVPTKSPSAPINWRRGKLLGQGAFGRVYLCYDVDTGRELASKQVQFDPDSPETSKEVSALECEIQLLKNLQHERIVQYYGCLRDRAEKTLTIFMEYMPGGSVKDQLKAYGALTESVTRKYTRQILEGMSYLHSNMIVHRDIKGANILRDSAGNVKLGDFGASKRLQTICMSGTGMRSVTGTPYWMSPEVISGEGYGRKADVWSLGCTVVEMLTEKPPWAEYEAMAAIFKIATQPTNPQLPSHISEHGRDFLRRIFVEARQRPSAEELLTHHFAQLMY
MEKK2wt PB1 HTS: raises or lowers MEK5 binding to wildtype human MEKK2 PB1 domain | Q9Y2U5 | bead flow cytometry, Alexa488-MEK5 binding to MEKK2 WT; actives lie on both sides | binding response (% of control), % at 10 µM | 290,000 tested, 1.1% active; in the data active = binding response below about 67% or above about 130%
MEKK2 mut-MEK5: signal of MEK5 binding to mutant human MEKK2 PB1 domain; bead flow cytometry, Alexa488-MEK5 binding to MEKK2 mutant; percent response, % at 10 µM; 290,000 tested, 0.35% active; AID 1530; in the data active = percent response above about 24%, passing the limit was not always enough
MEKK2wt confirm: raises or lowers MEK5 binding to wildtype human MEKK2, retest | AID 1892 | 5,900 tested, 2.4% active | binding response (% of control), % at 10 µM | bead flow cytometry, Alexa488-MEK5 binding to MEKK2 WT; actives lie on both sides | shares compounds with MEKK3 PB1 HTS; in the data active = binding response below about 16% or above about 210%; inactive = in between
MEKK2mut-MEK5: signal of MEK5 binding to mutant human MEKK2, retest | bead flow cytometry, Alexa488-MEK5 binding to MEKK2 mutant | AID 1893 | percent response, % at 10 µM | shares compounds with MEKK3 PB1 HTS | 5,900 tested, 2% active; in the data active = percent response mostly above about 71%, no sharp cut-off; inactive = mostly below about 38%;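 note: higher means compound restores mutant binding toward wildtype level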
MEKK3-MEK5 inh: confirmation of inhibitors of MEK5 binding to human MEKK3; bead flow cytometry, Alexa488-MEK5 binding to MEKK3; active compounds read low; 5,900 tested, 1.8% active; shares compounds with MEKK3 PB1 HTS; binding response (% of control), % at 10 µM;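 active = binding response below 72% of control, or above a set upper limit, though filed actives all read lower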;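 note: 100% = DMSO only wells and 0% = binding blocked by excess unlabeled MEK5; lower values mean stronger disruption of MEK5 binding to MEKK3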
* hit, by the source's call; / = no result shown; [ ] = dose if it differs, or a comment.

SMILES	GRK2 inh	MEKK3 PB1 HTS	MEKK2wt PB1 HTS	MEKK2 mut-MEK5	others
Cc1nn(C)cc1CN1CCCC(C(=O)c2ccc(-c3ccccc3)c(F)c2)C1 (stereo not drawn)	0.0	110.0	147.0*	34.0	MEKK2wt confirm=118.0;MEKK2mut-MEK5=11.0;MEKK3-MEK5 inh=104.0
COc1ccc(C(=O)CCN2CCN(c3ccccc3OC)CC2)cc1	0.0	97.0	103.0	-3.0
O=C(N/N=C/c1c(O)n(-c2ccc(Cl)cn2)c(=O)c2ccccc12)c1ccncc1	0.0	135.0*	107.0	0.0	MEKK2wt confirm=100.0;MEKK2mut-MEK5=1.0;MEKK3-MEK5 inh=104.0
Cc1cccc(C(=O)N(Cc2cccs2)C2CCS(=O)(=O)C2)c1 (stereo not drawn)	1.0	102.0	100.0	3.0
CC(C)CC(NC(=O)C1CCC(=O)N1)C(=O)NC(CC(C)C)C(=O)N1CCCC1C(N)=O (stereo not drawn)	1.0	101.0	104.0	4.0
CC1(OC(=O)CCc2ccccc2)C(=O)C=C2C=C(c3ccc(C#N)cc3)N(CCN3CCOCC3)C=C2C1=O (stereo not drawn)	5.0	117.0	138.0*	2.0	MEKK2wt confirm=104.0;MEKK2mut-MEK5=1.0;MEKK3-MEK5 inh=101.0
CC(Oc1ccccc1Cl)C(=O)N1CCCN(C)CC1 (stereo not drawn)	1.0	99.0	104.0	1.0
COc1ccc(-c2ccc(/C=C3/C(=N)N4C=CSC4=NC3=O)o2)c([N+](=O)[O-])c1	0.0	134.0*	97.0	-1.0	MEKK2wt confirm=95.0;MEKK2mut-MEK5=-4.0;MEKK3-MEK5 inh=94.0
COc1ccc(/C=N/NC(=S)Nc2cccc(C(=O)O)c2)cc1	0.0	105.0	104.0	-2.0
CCc1ccc2nc(N(CCCN(C)C)C(=O)c3ccc(S(=O)(=O)N4CCCC4)cc3)sc2c1	0.0	106.0	135.0*	16.0	MEKK2wt confirm=134.0;MEKK2mut-MEK5=17.0;MEKK3-MEK5 inh=106.0
Cc1nc(C)c(CCNC(=O)c2ccc(C(F)(F)F)cc2)s1	2.0	138.0*	106.0	1.0	MEKK2wt confirm=102.0;MEKK2mut-MEK5=3.0;MEKK3-MEK5 inh=105.0
COC(=O)c1ccc2c(c1)c(-c1ccccc1)c(-c1ccccc1)n2C	0.0	/	/	/
CC(NC(=O)CN1CCOCC1)c1ccccc1 (stereo not drawn)	0.0	101.0	101.0	3.0
O=C(CN(C(=O)CCC(=O)Nc1nccs1)c1ccc(F)cc1)NCc1ccc(F)cc1	0.0	99.0	96.0	1.0
COc1ccc(NC(=O)Nc2cccc(C)n2)c(OC)c1	6.0	105.0	109.0	2.0
Brc1c(CSc2nc3ccccc3s2)nc2ncccn12	0.0	99.0	109.0	15.0
Nc1c(N(CCO)C(=O)COc2ccc(Cl)cc2)c(=O)[nH]c(=O)n1Cc1ccccc1	5.0	131.0*	98.0	-1.0	MEKK2wt confirm=98.0;MEKK2mut-MEK5=9.0;MEKK3-MEK5 inh=101.0
O=C(c1cc(Cl)ccc1Cl)N1CCOCC1	5.0	0.0*[inhibitor]	-4.0*[inhibitor]	-21.0	MEKK2wt confirm=106.0;MEKK2mut-MEK5=13.0;MEKK3-MEK5 inh=102.0
CCN(CC)S(=O)(=O)c1ccc(OC)c(NC(=O)C2CC(=O)N(c3ccc4c(c3)OCCO4)C2)c1 (stereo not drawn)	0.0	0.0*[inhibitor]	-2.0*[inhibitor]	-21.0
Fc1ccc(NC(=S)NC2CCN(Cc3ccccc3)CC2)cc1	0.0	102.0	108.0	2.0
O=C(NCC(=O)N(CC1CCCO1)C(C(=O)NC1CCCCC1)c1cccnc1)c1cccs1 (stereo not drawn)	0.0	131.0*	123.0	3.0	MEKK2wt confirm=103.0;MEKK2mut-MEK5=6.0;MEKK3-MEK5 inh=106.0
CS(=O)(=O)N1N=C(c2cccs2)CC1c1ccccc1O (stereo not drawn)	2.0	77.0	0.0*[inhibitor]	-7.0	MEKK2wt confirm=101.0;MEKK2mut-MEK5=2.0;MEKK3-MEK5 inh=101.0
COC(=O)c1cc(NC(=O)c2ccc(F)cc2)cc(C(=O)OC)c1	0.0	89.0	/	103.0*	MEKK2wt confirm=98.0;MEKK2mut-MEK5=-2.0;MEKK3-MEK5 inh=98.0
CCOc1ccc(Cl)cc1CSc1ncn[nH]1	1.0	1.0*[inhibitor]	1.0*[inhibitor]	-31.0	MEKK2wt confirm=96.0;MEKK2mut-MEK5=-15.0;MEKK3-MEK5 inh=88.0
COc1ccc(NC(=O)CN2CCN(CC(=O)Nc3ccc(F)cc3F)CC2)cc1	/	94.0	97.0	-2.0
SMILES	GRK2 inh	MEKK3 PB1 HTS	MEKK2wt PB1 HTS	MEKK2 mut-MEK5	others
CCCCNC(=S)NNC(=O)c1sccc1C	1.0	101.0	102.0	4.0
CCCCCCN=CC1=C(O)CC(C)(C)CC1=O	3.0	0.0*[inhibitor]	0.0*[inhibitor]	-32.0	MEKK2wt confirm=99.0;MEKK2mut-MEK5=-3.0;MEKK3-MEK5 inh=93.0
Cc1oc2c(c1C(=O)O)C(=O)c1ccccc1C2=O	0.0	105.0	105.0	7.0
CCO/N=C(/c1nonc1N)N1CCN(c2ccc([N+](=O)[O-])cc2)CC1	1.0	129.0*	118.0	5.0	MEKK2wt confirm=103.0;MEKK2mut-MEK5=6.0;MEKK3-MEK5 inh=108.0
Cc1ccc(S(=O)(=O)Nc2ccc(S(=O)(=O)Nc3nccs3)cc2)cc1C	3.0	/	/	/
COC(=O)c1cc(OC)c(OC)cc1NC(=O)CN1CCCCC1	2.0	-1.0*[inhibitor]	-4.0*[inhibitor]	-26.0	MEKK2wt confirm=92.0;MEKK2mut-MEK5=-10.0;MEKK3-MEK5 inh=88.0
COc1cccc(C2=CC(c3cc(OC)ccc3OC)n3nnnc3N2)c1 (stereo not drawn)	0.0	/	/	/
N#Cc1ccc(NC(=O)Nc2ccc(Oc3ccc(NC(=O)Nc4ccc(C#N)cc4)cc3)cc2)cc1	0.0	106.0	150.0*	42.0	MEKK2wt confirm=141.0;MEKK2mut-MEK5=16.0;MEKK3-MEK5 inh=101.0
CCOC(=O)N1CCC(NC(=O)c2cc(C(=O)Nc3cccc(C(F)(F)F)c3)ccc2CO)CC1	3.0	131.0*	117.0	1.0	MEKK2wt confirm=103.0;MEKK2mut-MEK5=-1.0;MEKK3-MEK5 inh=103.0
Cc1nc(Nc2nc(CSc3ccc(Cl)cc3)cc(=O)[nH]2)nc2ccccc12	1.0	132.0*	104.0	0.0	MEKK2wt confirm=104.0;MEKK2mut-MEK5=2.0;MEKK3-MEK5 inh=105.0
O=C(Nc1cccc(-c2cccc(Cl)c2)c1)C1CCN(Cc2ccon2)CC1	10.0	109.0	123.0	17.0
NC(=O)COC(=O)c1cc(-c2cccs2)nn1-c1ccccc1	2.0	136.0*	115.0	0.0	MEKK2wt confirm=101.0;MEKK2mut-MEK5=4.0;MEKK3-MEK5 inh=100.0
COc1cc(Cl)cc2c1Sc1ccccc1/C2=C/CCN(C)C	0.0	81.0	167.0*	19.0	MEKK2wt confirm=154.0;MEKK2mut-MEK5=46.0;MEKK3-MEK5 inh=108.0
CN(/N=C/c1ccncc1)c1cnc2ccccc2n1	0.0	74.0*[inhibitor]	88.0	-2.0	MEKK2wt confirm=104.0;MEKK2mut-MEK5=3.0;MEKK3-MEK5 inh=104.0
CCN(CC)CCCNC(=O)c1sc2nc(-c3ccc(F)cc3)cn2c1C	0.0	120.0	138.0*	26.0	MEKK2wt confirm=109.0;MEKK2mut-MEK5=6.0;MEKK3-MEK5 inh=103.0
COc1ccc(NS(=O)(=O)c2cc(NC(=O)CCSc3ccccc3)ccc2OC)cc1	2.0	145.0*	111.0	-1.0	MEKK2wt confirm=100.0;MEKK2mut-MEK5=0.0;MEKK3-MEK5 inh=105.0
CC1CCCCC12NC(=O)N(CC(=O)NCc1ccco1)C2=O (stereo not drawn)	5.0	/	/	/
Cc1cc(N2CCN(C(=O)c3cccs3)CC2)c(F)cc1[N+](=O)[O-]	3.0	111.0	105.0	11.0
COc1ccc2c(c1)c(CC(=O)Nc1ccc(C(C)=O)cc1)c(C)n2C(=O)c1ccc(Cl)cc1	0.0	47.0*[inhibitor]	92.0	1.0	MEKK2wt confirm=105.0;MEKK2mut-MEK5=-3.0;MEKK3-MEK5 inh=101.0
Cc1cc(C)c(C)c(S(=O)(=O)N2CCC(C(=O)Nc3ccncc3)CC2)c1C	11.0	102.0	105.0	6.0
CCN1CCN(CCCNC(=O)c2cc3c(s2)-c2ccccc2OC3)CC1	0.0	102.0	111.0	3.0
Cn1c(O)c(N=NC(=O)c2cc(-c3cccs3)nc3ccccc23)c2ccccc21	0.0	130.0*	100.0	1.0	MEKK2wt confirm=99.0;MEKK2mut-MEK5=0.0;MEKK3-MEK5 inh=105.0
O=C(Cc1ccc(Cl)cc1)NCCc1cnc[nH]1	0.0	104.0	106.0	6.0
CC(C)N(C(=O)CSc1nnc(Cc2csc(Nc3ccccc3)n2)o1)C(C)C	1.0	75.0*[inhibitor]	90.0	-2.0	MEKK2wt confirm=108.0;MEKK2mut-MEK5=5.0;MEKK3-MEK5 inh=105.0

Assay outcomes from PubChem.
